Among the data in a collection of fitness landscapes (doi:10.1038/s41467-024-54723-y) are TetR repression strength values, retold here.

The full ranking holds about 18,000 sequences; the median of “TetR repression strength (sort-seq, GFP reporter)” is about 0.23, and the highest 2% start at about 0.68. This is one part of a sample in which the highest values are shown more often than they occur.

TetR (class B, Tn10), sequence (P04483 whole entry): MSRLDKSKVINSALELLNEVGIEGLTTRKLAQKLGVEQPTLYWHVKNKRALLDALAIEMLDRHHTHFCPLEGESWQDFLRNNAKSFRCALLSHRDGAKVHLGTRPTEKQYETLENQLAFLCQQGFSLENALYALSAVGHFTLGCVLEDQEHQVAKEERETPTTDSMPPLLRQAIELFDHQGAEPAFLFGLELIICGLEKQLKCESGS

This experiment has as its target TetR (class B, Tn10) (UniProt P04483). Description: TetR repression strength (sort-seq, GFP reporter) (relative to tetO2 = 1); higher = stronger repression. As to conditions: E. coli. In outline:
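Repression strength was calculated by subtracting the read-weighted mean bin from the top bin index plus one and dividing by the unaltered operator's value. The plasmid library was low-copy in E. coli SIG10-MAX, with eight randomized operator positions between a constitutive promoter and sfGFP and constitutive TetR. Cultures grew 5 h at 37 °C in LB containing 50 µg/mL chloramphenicol before 10^6 cells were sorted by FACS into 13 fluorescence bins, each sequenced on Illumina. Three independent transformations were averaged for members having ≥30 reads in all replicates and a CV ≤0.5.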
Sequence TCCCCGGAAGTCTAGGAGA showed a TetR repression strength of 0.113.

In turn, TCCCGGGCAGTACAAGAGA returned a TetR repression strength of 1.05.

TCCCCTATAGTGGTGGAGA gave a TetR repression strength of 0.201.

As to TCCCATGGAGTTGGTGAGA, the TetR repression strength was 0.227.

Regarding TCCCTTTCAGTTACAGAGA, the TetR repression strength amounted to 0.363.

For the sequence TCCCTGTGAGTGGACGAGA, the TetR repression strength was determined as 0.227.

The sequence TCCCGTCGAGTCCCGGAGA registered a TetR repression strength of 0.402.

As to TCCCATTAAGTGCATGAGA, the TetR repression strength is 0.106.

In turn, TCCCTCTCAGTGACAGAGA registered a TetR repression strength of 0.607.

As to TCCCTTGGAGTCATGGAGA, the TetR repression strength amounted to 0.307.

Regarding TCCCGAGCAGTGCCAGAGA, the TetR repression strength was found to be 0.684.

On to TCCCTACAAGTGGATGAGA, for which the TetR repression strength came out at 0.221.

With TCCCCGAGAGTGCTGGAGA, the TetR repression strength turned out to be 0.252.

On to TCCCTTCAAGTTCTGGAGA, for which the TetR repression strength came out at 1.03.

Sequence TCCCCATGAGTAATTGAGA had a TetR repression strength of 0.334.

Take TCCCGAGTAGTCCTCGAGA: the TetR repression strength is 0.207.

Sequence TCCCGCTGAGTTTTTGAGA yielded a TetR repression strength of 0.307.

The sequence TCCCGTTAAGTGCTAGAGA displayed a TetR repression strength of 0.685.

Take TCCCAGTAAGTCCGGGAGA: the TetR repression strength was found to be 0.157.

For the sequence TCCCGGTAAGTAGGAGAGA, the TetR repression strength was 0.229.

In turn, TCCCCCATAGTCAGGGAGA had a TetR repression strength of 0.312.

Take TCCCAGAAAGTCGGGGAGA: the TetR repression strength turned out to be 0.0115.

In the case of TCCCCTTCAGTAGCGGAGA, the TetR repression strength amounted to 0.344.

In turn, TCCCAGGCAGTGCCGGAGA displayed a TetR repression strength of 0.748.

In turn, TCCCTATGAGTGGTAGAGA returned a TetR repression strength of 0.288.

Regarding TCCCACCGAGTACGGGAGA, the TetR repression strength came to 0.135.

Sequence TCCCGAACAGTGGGAGAGA had a TetR repression strength of 0.231.

Sequence TCCCGCTGAGTGTCAGAGA showed a TetR repression strength of 1.09.

TCCCAGTGAGTTGCCGAGA had a TetR repression strength of 0.212.

Consider TCCCACAAAGTCAGTGAGA, for which the TetR repression strength was found to be 0.0709.

Sequence TCCCGTTCAGTGAACGAGA registered a TetR repression strength of 0.617.

In turn, TCCCCGCCAGTGACCGAGA came in with a TetR repression strength of 0.207.

In the case of TCCCGTGCAGTGATAGAGA, the TetR repression strength is 0.647.

Turning to TCCCTCGAAGTGCGGGAGA, the TetR repression strength worked out at 0.25.

The sequence TCCCTACCAGTGCAAGAGA had a TetR repression strength of 0.199.

Consider TCCCGTACAGTATAGGAGA, for which the TetR repression strength amounted to 0.0753.

TCCCCAACAGTGTTGGAGA gave a TetR repression strength of 0.292.

For the sequence TCCCGCTTAGTCCTCGAGA, the TetR repression strength stood at 0.44.

On to TCCCAGCAAGTGTGTGAGA, for which the TetR repression strength is 0.1.

On to TCCCCAGGAGTCGGCGAGA, for which the TetR repression strength came out at 0.237.

With TCCCAGTGAGTCCATGAGA, the TetR repression strength amounted to 0.163.

The sequence TCCCCTAGAGTCGATGAGA returned a TetR repression strength of 0.271.

The sequence TCCCGGATAGTGTCGGAGA yielded a TetR repression strength of 0.141.

In the case of TCCCGGGAAGTGGGGGAGA, the TetR repression strength worked out at 0.274.

Sequence TCCCCCCTAGTACGTGAGA had a TetR repression strength of 0.814.

In the case of TCCCGGTAAGTCAAGGAGA, the TetR repression strength turned out to be 0.397.

As to TCCCTTCAAGTTTCAGAGA, the TetR repression strength is 0.837.

As to TCCCTCCGAGTAGGTGAGA, the TetR repression strength worked out at 0.222.

In turn, TCCCAAAAAGTGTGGGAGA came in with a TetR repression strength of 0.415.

Turning to TCCCTTGGAGTAACAGAGA, the TetR repression strength worked out at 0.

Regarding TCCCTTCTAGTTGCTGAGA, the TetR repression strength is 0.73.

The sequence TCCCGTGTAGTTGCAGAGA showed a TetR repression strength of 0.976.

On to TCCCCATAAGTGATTGAGA, for which the TetR repression strength was found to be 0.42.

As to TCCCGTCAAGTGCATGAGA, the TetR repression strength was found to be 0.315.

Sequence TCCCGTACAGTCGGGGAGA gave a TetR repression strength of 0.698.

The sequence TCCCTTTCAGTGATAGAGA gave a TetR repression strength of 0.785.

The sequence TCCCGAGAAGTCCGAGAGA displayed a TetR repression strength of 0.474.

In turn, TCCCGTTGAGTGTTGGAGA returned a TetR repression strength of 1.1.

For TCCCGAGCAGTTGGTGAGA, the TetR repression strength worked out at 0.317.

In turn, TCCCCGAAAGTACAGGAGA yielded a TetR repression strength of 0.259.

As to TCCCTTCTAGTTACTGAGA, the TetR repression strength was 0.464.

In turn, TCCCTTTCAGTAGGGGAGA gave a TetR repression strength of 0.194.

TCCCTAACAGTGAATGAGA: the TetR repression strength was found to be 0.46.

TCCCTATCAGTGATCGAGA had a TetR repression strength of 0.868.

With TCCCTAGAAGTCCTAGAGA, the TetR repression strength came out at 0.0793.

Turning to TCCCAGTTAGTGGGTGAGA, the TetR repression strength came to 0.172.

Consider TCCCGACCAGTTTCGGAGA, for which the TetR repression strength was 0.0546.

TCCCGGCCAGTTAGAGAGA yielded a TetR repression strength of 0.129.

TCCCTTGAAGTTACCGAGA displayed a TetR repression strength of 0.844.

As to TCCCTAGAAGTTATGGAGA, the TetR repression strength came out at 0.315.

Turning to TCCCATTCAGTGCACGAGA, the TetR repression strength came to 0.691.

The sequence TCCCGTTAAGTTGCTGAGA displayed a TetR repression strength of 0.517.

Consider TCCCCTTGAGTGGACGAGA, for which the TetR repression strength is 0.325.

On to TCCCAAGTAGTCACGGAGA, for which the TetR repression strength is 0.295.

Take TCCCATTGAGTGCTTGAGA: the TetR repression strength stood at 0.36.

On to TCCCTTTCAGTTAAGGAGA, for which the TetR repression strength came to 0.196.

The sequence TCCCAACTAGTCGTCGAGA registered a TetR repression strength of 0.214.

The sequence TCCCTATCAGTTTTTGAGA gave a TetR repression strength of 0.472.

In the case of TCCCAATCAGTCCGCGAGA, the TetR repression strength was determined as 0.295.

On to TCCCGTAGAGTATACGAGA, for which the TetR repression strength amounted to 0.126.

Sequence TCCCTAGGAGTAACGGAGA returned a TetR repression strength of 0.183.

TCCCTATCAGTTGTTGAGA showed a TetR repression strength of 0.441.

In the case of TCCCGGGGAGTTAGGGAGA, the TetR repression strength came out at 0.346.

As for TCCCTCACAGTGATAGAGA, the TetR repression strength stood at 0.513.

For the sequence TCCCTGCGAGTGGTGGAGA, the TetR repression strength amounted to 0.112.

TCCCTGGAAGTGCAAGAGA gave a TetR repression strength of 0.431.

TCCCAGTCAGTTCAGGAGA had a TetR repression strength of 0.096.

The sequence TCCCTTCTAGTTGGCGAGA had a TetR repression strength of 0.281.

Consider TCCCTGTCAGTGCCGGAGA, for which the TetR repression strength stood at 1.03.

As to TCCCTATCAGTTCGTGAGA, the TetR repression strength turned out to be 0.423.

Consider TCCCTTTGAGTAGGTGAGA, for which the TetR repression strength turned out to be 0.168.

For TCCCGTGCAGTTGCAGAGA, the TetR repression strength worked out at 0.376.

For TCCCCGACAGTTGCGGAGA, the TetR repression strength amounted to 0.0545.

In turn, TCCCATCTAGTTGGCGAGA registered a TetR repression strength of 0.829.

Turning to TCCCTGGCAGTAGGGGAGA, the TetR repression strength was determined as 0.185.

TCCCATGGAGTATGAGAGA yielded a TetR repression strength of 0.417.

TCCCTGGAAGTGGGGGAGA displayed a TetR repression strength of 0.208.

In turn, TCCCAGCTAGTGATTGAGA registered a TetR repression strength of 0.306.

TCCCTATCAGTGAGCGAGA returned a TetR repression strength of 0.73.

For TCCCTTTTAGTCTATGAGA, the TetR repression strength was determined as 0.858.

TCCCCTTCAGTCCCAGAGA registered a TetR repression strength of 1.12.

Consider TCCCCCTTAGTTGTCGAGA, for which the TetR repression strength was found to be 0.307.
